Results as given in PubChem BioAssay (NCI).
Compounds without any hit were thinned out: in the full panel of roughly 83,000, 20% have a hit.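 48-hour exposure, single concentration, 96-well plates; percent growth endpoint where 0 means no net growth. Active: below 10.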 Values without a mark were called inactive. Active and inactive are the calls of the source.

System: PC-3 prostate
Assay: NCI-60 one-dose screen, 48 h (100 = growth as untreated, 0 = no growth, -100 = all killed)
Conditions: 10 µM unless noted
Protocol: Growth inhibition of the PC-3 human tumor cell line is measured as a screen for anti-cancer activity. Cells are grown in 96 well plates and exposed to the test compound for 48 hours. Compounds are tested at a single concentration, which is 10^-5 M for most compounds. The reported endpoint is percent growth (GI% or GIPRCNT), where numbers from 0 - 100% represent growth inhibition, and numbers from -100% - 0 represent cell death. For example, a value of 40 represents 60% growth inhibition. A value of 0 means no net growth occurred over the course of the experiment. A value of -40 indicates 40% of cells at the beginning of the experiment died by the end of the experiment. A value of -100 means all cells are dead at the end of the experiment.
NCI-60 Human Tumor Cell Lines Screen was performed using the standard one-dose NCI protocol, which is described in more detail at https://dtp.cancer.gov/discovery_development/nci-60/default.htm.
Compounds with GIPRCNT values below 10 were considered active. Activity score was based on GIPRCNT using the following formula: […]
Score is 0 for GIPRCNT values of 100 or above, 50 for GIPRCNT values of 0, and 100 for GIPRCNT values of -100.

Structure (SMILES) | growth
COc1ccc(C(=O)Nc2ncc(Cc3ccccc3Cl)s2)cc1 | 29.7%
CC(C)(C)n1nnnc1C(Nc1cccc2c1OCO2)c1cc2cccc3ccc4cccc1c4c32 (stereo not given) | 59.4%
CS(=O)(=O)Nc1cc(-c2ccc3ncc(C#N)c(NCc4ccccc4)c3c2)cnc1Cl | -7.11% (active)
Cc1ccc2c(c1)C13C(=C2Br)CCCN1C(=O)c1ccccc13 (stereo not given) | 67.9%
Nc1cc(-c2c[nH]c3ccc(Br)cc23)nc2cc(-c3c[nH]c4ccc(Br)cc34)nn12 | 14.5%
O=S(=O)(Nc1ccc(I)cc1Cl)c1ccc(-c2cnc(C3CC3)o2)cc1 | 34%
COc1ccc(C(=O)CSc2nc3c(c(Nc4ccc(S(N)(=O)=O)cc4)n2)CCCC3)cc1 | 83.7%
Cc1ccc(-c2cc3nc(C(Cl)Cl)nc(-c4ccco4)n3n2)cc1 | 4.32% (active)
O=C1CCCC2=C1C(c1c[nH]c3ccc(Br)cc13)Cc1cc(Br)ccc1N2 (stereo not given) | 9.76% (active)
Cn1cc(-c2nc(N)nnc2-c2c[nH]c3ccc(Br)cc23)c2cc(Br)ccc21 | 20.2%
Oc1cccc2ccc(-c3nnc(SCc4ccc(O)c5ncccc45)n3-c3ccccc3)nc12 | 12.4%
CCCn1cnc2c(c1=N)C(c1ccc(F)cc1)c1sc3c(CC)cccc3c1O2 (stereo not given) | 24%
CNC(=O)c1cc(-c2ccc(NC(=S)Nc3cc(C(F)(F)F)cc(C(F)(F)F)c3)cc2)nc2cccnc12 | 80.6%
CC(=O)c1cc(C(=O)N2c3ccccc3Sc3ccccc32)n2ccc3ccccc3c12 | 37.6%
COc1ccc(S(=O)(=O)NCCCNc2nccc(-c3[nH]c(-c4ccccc4)nc3-c3ccc(Cl)c(O)c3)n2)cc1 | 66.4%
Cc1ccc(-c2nnc(SCc3ccc(O)c4ncccc34)o2)cc1 | 12.2%
O=C(Nc1nonc1-c1ccccc1)c1ccc(C(F)(F)F)cc1 | 71.7%
N#Cc1cccc(/C(N)=N/C(N)=N/c2nc3ccccc3s2)c1 | 17.7%
NS(=O)(=O)c1ccc(Nc2nc(SCC(=O)c3ccc(Cl)cc3)nc3c2CCCC3)cc1 | 31.4%
CCO/C=N/C1=C(C#N)C(c2ccc(Cl)cc2)c2sc3c(C)cccc3c2O1 (stereo not given) | 12%

Structure (SMILES) | growth
Cc1ccc(-c2nnc(SCc3ccc(O)c4ncccc34)n2-c2ccccc2)cc1 | 5.96% (active)
CCCn1cnc2c(c1=N)C(c1ccc(OC)cc1)c1sc3c(CC)cccc3c1O2 (stereo not given) | 3.57% (active)
N#Cc1cnc2ccc(-c3cnc4[nH]ncc4c3)cc2c1N1CCc2cc(F)c(Cl)cc21 | 6.58% (active)
Cc1ccc2c(c1)Oc1nc(N)c(C#N)c(N)c1C2Sc1ccc(F)cc1 (stereo not given) | -96.8% (active)
CC(C)(C)n1cc(-c2ccnc(NCCCNS(=O)(=O)c3cccc(F)c3)n2)c(-c2ccc(Cl)c(O)c2)n1 | 67.5%
C=CC(=O)N1CC=C(c2cc3c(N[C@H](C)c4ccccc4)ncnc3[nH]2)CC1 | 82.7%
COc1ccc(CCOc2cc3c(cc2OC)CCN(C(=O)NCc2cocn2)C3c2ccc(C)cc2C)cc1 (stereo not given) | 20.1%
NS(=O)(=O)c1ccc(-n2cc(CN3CCNCC3)nn2)cc1 | 102%
CCOC(=O)c1c(Nc2ccccc2)nn2c(-c3cccs3)ccnc12 | 81%
Cc1occc1-c1nc2s/c(=C/c3ccc(-c4cc(C(F)(F)F)ccc4Cl)o3)c(=O)n2n1 | 97.7%
C[C@@H](Nc1c(C#N)cnc2ccc(-c3cnc(Cl)c(NS(C)(=O)=O)c3)cc12)c1ccccc1 | 5.67% (active)
COc1cc(-c2nn(C(C)(C)C)cc2-c2ccnc(NCCCNS(=O)(=O)c3ccc(C)cc3)n2)ccc1Cl | 58.1%
O=C(CSc1nnc(-c2ccc3nc(-c4ccccc4)[nH]c3c2)o1)Nc1ccc(C(=O)/C=C/c2ccccc2)cc1 | 106%
Cc1ccc2sc3c(c2c1)OC(N)=C(C#N)C3c1ccc(Cl)cc1 (stereo not given) | 71.1%
CCc1ccc(SC2c3ccc(N(CC)CC)cc3Oc3nc(N)c(C#N)c(N)c32)cc1 (stereo not given) | -74% (active)
COc1cc(-c2ccc3ncnc(NCc4ccccc4)c3c2)cnc1OC | 31.7%
C=CCN(C)S(=O)(=O)/N=C1\NC(=O)NC1=C(Cl)Cl | 47%
CNCc1cccc2c1OCCCCCCC(C)(O)CC(C)(C)S(=O)(=O)c1ccc(cc1)-c1cnc(N)c(n1)C(=O)N2 (stereo not given) | 16%
COc1cccc2c1CN(C(=O)c1ccc(O)c(C(=O)N3Cc4ccc(OCCC[P+](c5ccccc5)(c5ccccc5)c5ccccc5)cc4C3)c1)C2 | 71.7%
Cc1ccc(-c2cc3nc(C(Cl)Cl)nc(C)n3n2)cc1 | 98.1%
